HT1080 IDH1KD tx: qHTS for induction of synthetic lethality in tumor cells producing 2HG: qHTS for the HT-1080-IDH1KD cell line | HT-1080 IDH1 knockdown viability, ATP luminescence, 48 h | Potency, µM (highest dose often 46.1 µM), without a hit: top-dose activity, negative = toxicity, hits mostly cytotoxic | 360,000 compounds, 2% hits | AID 686971, 2013;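 note: potency is the fitted concentration of half-maximal effect; 0% = DMSO wells and -100% = cell-free medium wells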
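% activity derives from luminescence (CellTiter-Glo), normalised to DMSO and no-cell wells. HT-1080-IDH1KD cells, 750/well, had 48 h compound exposure at 37 °C.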
TDP1 cell noCPT: qHTS for Inhibitors of human tyrosyl-DNA phosphodiesterase 1 (TDP1): qHTS in cells in absence of CPT | DT40 Tdp1-/- hTDP1 cells, no CPT, ATP luminescence, 48 h | Potency, µM (top dose mostly 46.2 µM), without a hit: at the highest dose activity change, negative = growth inhibition, hits mostly inhibitors | 420,000 compounds, 15% hits | AID 686978, 2013; note: potency is the fitted concentration of half-maximal effect; nearly all actives have a fitted effect of over 55% in size
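Growth of hTDP1-complemented DT40 Tdp1-knockout cells is measured by ATP luminescence after at least 48 hr compound exposure at 37 °C, with DMSO substituting for the 20 nM CPT used in the parallel screen.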
IL-1B inflam inh: qHTS for Inhibitors of Inflammasome Signaling: IL-1-beta AlphaLISA Primary Screen | THP-1 LPS/ATP IL-1B secretion, AlphaLISA, 16 h; hits give low values | activity change, % at 57.5 µM | 360,000 compounds, 4.7% hits; in the data active = activity change below about -50%; inconclusive = mostly about -30% to -49%
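Secreted IL-1B measured by AlphaLISA bead assay after 16 h compound exposure of THP-1 cells; compounds (final up to 57.5 uM) added 1 h before LPS (250 ng/mL) and ATP (1.25 mM) stimulation; lower signal means less secretion.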
TDP1 cell CPT: qHTS for Inhibitors of human tyrosyl-DNA phosphodiesterase 1 (TDP1): qHTS in cells in presence of CPT | Potency, µM (doses to about 46.2 µM), for inactives: at the top dose activity change, negative = growth inhibition, hits mostly inhibitors | AID 686979, 2013 | chicken DT40 Tdp1-/-;hTDP1 cells + 20 nM CPT, ATP luminescence, 48 h | 420,000 compounds, 12% hits; note: potency is the fitted concentration of half-maximal effect; nearly all actives have a fitted effect of over 55% in size
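Cell growth measured by CellTiter-Glo luminescence after a minimum 48 h, 37 C compound exposure with 20 nM CPT in Tdp1-knockout DT40 cells stably expressing hTDP1, seeded 400/well; qHTS titration format.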
HT1080-NT tox: qHTS for induction of synthetic lethality in tumor cells producing 2HG: qHTS for the HT-1080-NT fibrosarcoma cell line. HT-1080-NT fibrosarcoma viability, CellTiter-Glo ATP luminescence, 48 h. Potency, µM (titrated, usually from 46.1 µM), for the others: top-dose activity, negative = less viability, hits mostly cytotoxic. 360,000 compounds, 1.6% hits. AID 686970, 2013;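 note: NT is the 2HG producing partner of a matched IDH1 knockdown line; potency is the fitted concentration of half-maximal effect; 0% = DMSO-treated cells and -100% = media-only wells without cells; nearly all actives have a fitted effect of over 55% in size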
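HT-1080-NT fibrosarcoma cells (2HG-overproducing), 750 cells/well in RPMI with 5% FBS, dosed after 2 h and incubated 48 h at 37C. CellTiter-Glo luminescence normalized to DMSO and no-cell wells; concentration-response curves fitted and classed.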
Numbers without * were called inactive; ? = inconclusive; / = no result shown; [ ] = remark or other dose. Sampled rows, rich in hits. Any-hit rate of the full collection: about 19%. Unless noted, calls come from the whole dose curve; as a rule, active = well fitted curve in the direction sought with a large enough effect; inconclusive = small, poorly fitted or top-dose-only effect, or another doubt; inactive = no such curve, though single readings can be large; an effect the other way counts as inactive or inconclusive. Unless noted, % is set by controls: 0 for no effect and ±100 for the full control effect.

SMILES	HT1080 IDH1KD tx	TDP1 cell noCPT	IL-1B inflam inh	TDP1 cell CPT	HT1080-NT tox
CC(=O)Nc1ccc(C=NN=C2c3ccccc3-c3ccccc32)cc1	?	?	4	26µM*	-25%
COc1ccccc1[C@H]1C(c2cccc(C)c2)=NN(c2ccccc2)[C@@H]1CO	?	?	-16	?	?
CN1CCN(C(=O)c2cccc(S(=O)(=O)N3CCCC3)c2)CC1	9%	-1%	0	-10%	20%
CN(C)c1ccc(C=C2c3ccccc3-c3ccccc32)cc1	/	22µM*	/	?	/
CCOC(=O)c1c(NC(=O)COc2ccc(F)cc2)sc2c1CCC(C)C2 (centres undefined)	/	?	/	-24%	/
Cc1ccc(C(=O)Oc2cc(N)n(S(=O)(=O)c3ccc(C)cc3)n2)cc1	12%	19%	14	-1%	9%
FC(F)(F)c1cc(CCN2CCNC[C@@H]2Cc2ccccc2)cc(C(F)(F)F)c1	3%	?	-13	21µM*	-9%
C=CC[n+]1c(-c2ccc(C)cc2)csc1Nc1ccc(NC(C)=O)cc1	?	?	-21	?	-17%
COc1cccc(NC(=S)NC2CC(C)CC(C)(C)C2)c1 (centres undefined)	-16%	23µM*	6	21µM*	-15%
CC1(Cc2ccccc2Cl)C(=O)Nc2cc(-c3ccccc3Cl)ccc21 (centres undefined)	?	?	-2	?	?
O=C(CCN1C(=O)/C(=C/c2cccs2)SC1=S)Nc1ccc(O)cc1	?	?	-4	-21%	-7%
CCCn1nc(NS(=O)(=O)c2cccc3nonc23)c2cc3cc(C)ccc3nc21	-1%	-7%	-87*	-10%	-9%
Cc1ccc(SCc2[nH]nc3c2C(c2ccc(C)o2)C(C#N)=C(N)O3)cc1 (centres undefined)	?	16µM*	-5	16µM*	-17%
CCOc1ccc(C(=O)N(CN2CCCC2=O)c2ccc(C)cc2)cc1	-1%	23µM*	9	8.2µM*	-4%
Cc1ccc(NS(=O)(=O)c2cccc(C(=O)NC3CCN(Cc4ccccc4)CC3)c2)cc1	-30%	5.8µM*	/	4.1µM*	-5%
Cc1cccc(NC(=O)C(=O)NCC(c2cccnc2)N2CCN(Cc3ccccc3)CC2)c1 (centres undefined)	/	16µM*	/	23µM*	/
CC(C)(C)N1C(=O)c2ccc(C(=O)Nc3cc(C(=O)O)cc(C(=O)O)c3)cc2C1=O	10%	-2%	9	-6%	7%
Cc1ccc(CC(=O)N(Cc2ccccc2)c2ccccn2)cc1	19%	?	8	?	3%
Cc1c(CN2CCC(CO)(Cc3cccc(C(F)(F)F)c3)CC2)c2ccccc2n1C	?	16µM*	-94*	23µM*	-13%
O=C(O)c1cccc(-n2nc(-c3ccc(Cl)c([N+](=O)[O-])c3)c3ccccc3c2=O)c1	-27%	2%	-69*	?	-10%
O=P(c1ccccc1)(c1ccccc1)c1ccccc1C(Br)Br	-17%	?	-25	-42%	-4%
Cc1ccc(NC2CCCN(C(=O)CCc3ccncc3)C2)cc1C (centres undefined)	14%	-10%	35	-28%	19%
Cc1cc(-c2ccnc(-n3ncc(C(=O)N4CCCCC4c4cccnc4)c3C3CC3)n2)c(C)s1 (centres undefined)	/	-3%	/	8%[9.04 µM]	/
COc1ccc(Br)cc1CN1CCN(C(=O)c2ccc(OC)c(OC)c2)CC1	-4%	-28%	-7	?	-4%
